From PubChem BioAssay come the findings set out here.

The test system of experiment [1] is Wnt5a (protein binding on small-molecule microarray). As to the kind of experiment: small molecules binding Wnt5a protein – biophysical, small-molecule microarray, 635/667 nm fluorescence, primary screen (AID 1142).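 Also: fluorescence read at 667 nm with signal to noise per printed feature.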 As to conditions: 635 nm fluorescence, higher = more signal.
The nature of experiment [2]: ATP-based viability of Huh7 replicon cells – cell-based, CellTiter-Glo luminescence, basal, 48 h, cytotoxicity control for HCV replication inhibitor project, primary screen (AID 1143).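 Also: Huh7 hepatoma cells carrying a hepatitis C replication reporter with no stimulus; test concentration not given here.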 As to conditions: higher = more signal, called active from +8 up or from −8 down. (In antiviral work, replicon cells carry a viral genome segment that copies itself.)
The nature of experiment [3]: Pseudomonas biofilm growth suppression – PAO1 strain, BacTiter-Glo luminescence, LB-PBS, primary screen (AID 1144). As to conditions: P. aeruginosa PAO1 biofilm, 12 h, higher = more signal.
Experiment [4] can be described thus: basal CRE-LacZ reporter activity in PC12 – cell-based, unstimulated, primary screen (AID 1145). As to conditions: no forskolin, luminescence, 4.5 h, higher = more signal, called active from +8 up or from −8 down.
A short description of experiment [5]: forskolin-driven CRE-LacZ activity in PC12 – cell-based, CRE-LacZ reporter, forskolin-stimulated, primary screen (AID 1146).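 Also: PC12 cells with 6xCRE LacZ reporter stimulated by forskolin 10 µM; beta-galactosidase reporter signal reflecting CREB driven transcription.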 As to conditions: luminescence, 4.5 h, higher = more signal, called active from +8 up or from −8 down.
The target of experiment [6] is Streptavidin (Streptomyces avidinii) (UniProt P22629). As to the kind of experiment: compounds binding control protein streptavidin – biophysical, small-molecule microarray, 635/667 nm fluorescence, artefact control for SMM compound annotation, primary screen (AID 1147).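 Also: signal reflects streptavidin binding to arrayed compounds as a control protein.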 Conditions: higher = more signal.
Chain of Streptavidin (Streptomyces avidinii) (P22629 whole entry, looked up): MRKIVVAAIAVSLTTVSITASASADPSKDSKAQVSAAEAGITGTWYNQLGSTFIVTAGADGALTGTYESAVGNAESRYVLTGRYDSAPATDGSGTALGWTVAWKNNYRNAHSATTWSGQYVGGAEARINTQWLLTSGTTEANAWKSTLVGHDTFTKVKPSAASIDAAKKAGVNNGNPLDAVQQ
Experiment [7] is described as follows: probe aInhba binding on compound microarray – biochemical, small-molecule microarray, 635/667 nm fluorescence, primary screen (AID 1148).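 Also: score merges 667nm spot fluorescence with signal-to-noise for antibody binding to printed compounds.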 Conditions: higher = more signal.
The target of experiment [8] is Torsin-1A (Homo sapiens) (UniProt O14656). As to the kind of experiment: TOR1A wild-type binding on microarray – cell lysate, small-molecule microarray, lysate, 635/667 nm, primary screen (AID 1149). As to conditions: COS7 hTOR1A-WT lysate, 635 nm fluorescence, higher = more signal.
Chain of Torsin-1A (Homo sapiens) (O14656 whole entry, looked up): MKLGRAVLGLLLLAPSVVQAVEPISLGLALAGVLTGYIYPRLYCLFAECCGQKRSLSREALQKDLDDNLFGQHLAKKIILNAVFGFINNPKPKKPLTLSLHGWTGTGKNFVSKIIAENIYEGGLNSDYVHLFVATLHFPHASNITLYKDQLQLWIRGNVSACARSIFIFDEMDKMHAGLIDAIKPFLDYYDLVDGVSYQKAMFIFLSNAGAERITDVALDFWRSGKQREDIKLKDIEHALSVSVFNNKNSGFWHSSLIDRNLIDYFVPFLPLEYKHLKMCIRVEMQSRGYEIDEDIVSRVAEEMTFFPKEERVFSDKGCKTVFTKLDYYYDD
Experiment [9] has the same target. Briefly: torsin A mutant lysate binding on microarrays – cell lysate, small-molecule microarray, COS7 lysate, 635/667 nm fluorescence, primary screen (AID 1150).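 Also: score pools 667 nm emission and signal to noise measuring lysate protein binding.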 Conditions: COS7 hTOR1A mutant lysate, 635 nm fluorescence, higher = more signal.
For experiment [10], the system named is Sonic hedgehog protein (Shh). As to the kind of experiment: Sonic hedgehog microarray binding compounds – biochemical, small-molecule microarray, 635/667 nm fluorescence, primary screen (AID 1151).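 Also: Shh protein binding to compounds spotted on small-molecule microarray slides; score combines spot fluorescence intensity with signal-to-noise across triplicate slides.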 As to conditions: 635 nm fluorescence, higher = more signal.
Experiment [11] in a line: optical density shifts of acrAB sulA E. coli – strain DRC41, OD650, 48 h, E. coli filamentation inducer project, primary screen (AID 1152).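 Also: E. coli MC1000 strain DRC41 lacking acrAB efflux pump and sulA.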 Conditions: higher = more signal, called active from +8 up or from −8 down.
A short description of experiment [12]: probe aLefty1 binding on compound microarray – biochemical, small-molecule microarray, 635/667 nm fluorescence, primary screen (AID 1153).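 Also: score merges spot fluorescence with signal-to-noise ratio from the scanned slide images.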 Conditions: higher = more signal.
Experiment [13] is described as follows: plasmodial surface anion channel blockers, osmotic lysis – cell-based, P. falciparum Indochina, OD700, 1 h, primary screen (AID 1154). Conditions: P. falciparum Indochina infected RBC osmotic lysis, higher = more signal, called active from +8 up or from −8 down.
A short description of experiment [14]: plasmodial surface anion channel blockers, osmotic lysis – cell-based, P. falciparum Indochina, OD700, 2 h, primary screen (AID 1155).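 Also: lysis reports solute entry through the parasite surface anion channel PSAC.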 Conditions: P. falciparum Indochina infected erythrocytes, higher = more signal, called active from +8 up or from −8 down.
The nature of experiment [15]: changes in parasitized red cell lysis, either direction – P. falciparum Indochina, OD700, 3 h, PSAC antagonist project, primary screen (AID 1156). As to conditions: P. falciparum-infected erythrocytes, osmotic lysis, higher = more signal, called active from +8 up or from −8 down.
Experiment [16] in a line: plasmodial surface anion channel blockers, osmotic lysis – cell-based, P. falciparum Indochina, OD700, 18 h, primary screen (AID 1157). Conditions: P. falciparum Indochina infected erythrocytes, osmotic lysis OD700, 18 h; higher = more signal, called active from +8 up or from −8 down.
A short description of experiment [17]: S6 kinase pathway phospho-S6 level changes – cell-based, A549, cytoblot, luminescence, serum-stimulated, primary screen (AID 1158).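 Also: serum-stimulated A549 lung adenocarcinoma cells; signal is phosphorylated S6 detected by cytoblot immunostaining with HRP secondary.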 As to conditions: 5 h, higher = more signal.
In experiment [18] the target is NADPH oxidase 2 (Homo sapiens) (UniProt P04839). As to the kind of experiment: compounds shifting NOX2 Amplex Red fluorescence – cell-based, HEK293-NOX2, PMA-stimulated, NOX inhibitor project, primary screen (AID 1159). Also: test concentration not given here. As to conditions: 45 min, higher = more signal, called active from +8 up or from −8 down.
Chain of NADPH oxidase 2 (Homo sapiens) (P04839 whole entry, looked up): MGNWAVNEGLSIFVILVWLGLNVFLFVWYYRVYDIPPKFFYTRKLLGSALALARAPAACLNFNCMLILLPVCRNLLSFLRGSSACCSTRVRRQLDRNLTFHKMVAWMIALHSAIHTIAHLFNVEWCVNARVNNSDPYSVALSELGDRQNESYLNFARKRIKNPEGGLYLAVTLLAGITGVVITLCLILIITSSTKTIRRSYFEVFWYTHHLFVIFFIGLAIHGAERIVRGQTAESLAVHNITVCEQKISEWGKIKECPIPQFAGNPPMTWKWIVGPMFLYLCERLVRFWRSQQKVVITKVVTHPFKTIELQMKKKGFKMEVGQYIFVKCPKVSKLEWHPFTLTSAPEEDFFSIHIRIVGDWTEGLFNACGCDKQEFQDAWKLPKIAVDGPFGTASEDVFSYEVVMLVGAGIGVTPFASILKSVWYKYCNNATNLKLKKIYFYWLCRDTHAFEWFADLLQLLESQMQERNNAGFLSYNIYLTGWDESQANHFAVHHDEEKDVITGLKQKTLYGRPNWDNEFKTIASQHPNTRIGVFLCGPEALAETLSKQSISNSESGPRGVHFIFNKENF
Experiment [19] deals with NADPH oxidase 4 (Homo sapiens) (UniProt Q9NPH5). Briefly: compounds shifting NOX4 Amplex Red fluorescence – cell-based, HEK293-NOX4, tetracycline-induced, NOX inhibitor project, primary screen (AID 1160). As to conditions: HEK293-NOX4, Amplex Red H2O2 fluorescence, 45 min; higher = more signal, called active from +8 up or from −8 down.
Chain of NADPH oxidase 4 (Homo sapiens) (Q9NPH5 whole entry, looked up): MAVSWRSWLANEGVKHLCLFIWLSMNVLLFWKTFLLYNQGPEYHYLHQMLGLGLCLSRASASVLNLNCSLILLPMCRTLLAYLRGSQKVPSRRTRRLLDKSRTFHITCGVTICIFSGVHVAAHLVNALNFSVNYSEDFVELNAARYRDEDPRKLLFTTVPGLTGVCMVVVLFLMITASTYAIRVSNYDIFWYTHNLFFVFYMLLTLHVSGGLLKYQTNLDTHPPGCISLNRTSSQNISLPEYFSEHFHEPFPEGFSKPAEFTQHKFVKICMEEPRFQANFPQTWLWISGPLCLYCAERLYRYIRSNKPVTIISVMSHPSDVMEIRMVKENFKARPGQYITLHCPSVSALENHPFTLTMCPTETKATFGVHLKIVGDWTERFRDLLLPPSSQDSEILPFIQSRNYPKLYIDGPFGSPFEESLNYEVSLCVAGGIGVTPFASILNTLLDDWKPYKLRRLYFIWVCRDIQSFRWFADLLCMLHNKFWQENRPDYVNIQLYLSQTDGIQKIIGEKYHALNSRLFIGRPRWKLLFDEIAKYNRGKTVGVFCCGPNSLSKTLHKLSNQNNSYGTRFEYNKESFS
Experiment [20] concerns the target NADPH oxidase 5 (Homo sapiens) (UniProt Q96PH1). Briefly: compounds shifting NOX5 Amplex Red fluorescence – cell-based, HEK293-NOX5, NOX inhibitor project, primary screen (AID 1161). Conditions: HEK293-NOX5, ionomycin, 45 min, higher = more signal.

SMILES strings stand for the structures. The source made the active and inactive calls. Unless noted, no rule for the calls is given here.

Chain of NADPH oxidase 5 (Homo sapiens) (Q96PH1 whole entry, looked up): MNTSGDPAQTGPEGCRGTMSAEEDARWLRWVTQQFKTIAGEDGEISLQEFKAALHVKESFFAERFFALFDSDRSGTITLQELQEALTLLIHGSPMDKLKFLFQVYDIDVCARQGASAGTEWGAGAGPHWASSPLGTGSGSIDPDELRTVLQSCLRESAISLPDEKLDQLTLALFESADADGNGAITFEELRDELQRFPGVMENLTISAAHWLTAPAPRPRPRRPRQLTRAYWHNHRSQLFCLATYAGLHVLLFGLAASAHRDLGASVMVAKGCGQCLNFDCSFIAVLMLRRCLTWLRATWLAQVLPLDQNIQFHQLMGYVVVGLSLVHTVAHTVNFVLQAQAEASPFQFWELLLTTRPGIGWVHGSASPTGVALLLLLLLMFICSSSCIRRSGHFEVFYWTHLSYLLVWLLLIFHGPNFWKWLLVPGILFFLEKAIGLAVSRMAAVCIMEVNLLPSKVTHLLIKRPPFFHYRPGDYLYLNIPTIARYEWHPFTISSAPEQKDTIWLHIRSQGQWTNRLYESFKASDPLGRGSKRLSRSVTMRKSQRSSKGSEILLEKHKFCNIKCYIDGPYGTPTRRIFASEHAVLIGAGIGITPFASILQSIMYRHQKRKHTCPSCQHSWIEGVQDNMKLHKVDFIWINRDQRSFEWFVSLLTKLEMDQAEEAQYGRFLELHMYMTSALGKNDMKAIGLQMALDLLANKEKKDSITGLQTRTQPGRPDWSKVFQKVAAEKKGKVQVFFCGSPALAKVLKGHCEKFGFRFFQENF

Turning to `CC(C)C(=C=CC[C@H](O)c1ccc(OCCO)cc1)CCO`, the composite z-score was 0.803 in experiment [1]; 0.0996 in [6]; -0.179 in experiment [7]; 1.37 with Torsin-1A (Homo sapiens) [8]; 0.653 with Torsin-1A (Homo sapiens) [9]; 2.05 in experiment [10]. In [12], this molecule came in with a composite z-score of 0.0945. Further, the z-score in experiment [2] was -1.97 (inactive); in [3], -0.596 (inactive); in experiment [4], 3.49 (inactive); in [5], 0.36 (inactive); in experiment [11], -0.595 (inactive); in experiment [13], 9.47 (active). The z-score in [14] was 1.99 (inactive); in [15] it was 1.11 (inactive); in [16], 0.553 (inactive); in experiment [17], -0.365; in experiment [18], -1.06 (inactive); in [19], -0.581 (inactive). Further, the z-score in [20] is -1.96.
Consider `C[C@@]1([C@@H](NC(=O)c2ccc(-c3ccccc3)cc2)c2ccc(Cl)cc2)C[C@H]1C1CCCCC1`, for which the composite z-score in [1] is 0.271; in [6], 1.35; in experiment [7], 0.289; in the experiment with Torsin-1A (Homo sapiens) [8], 0.564; in the experiment with Torsin-1A (Homo sapiens) [9] it was 0.0484; in [10], -0.106. The molecule also showed a composite z-score in experiment [12] of 0.284. Moreover, the z-score in experiment [2] was -1.18 (inactive); in [3], -0.123 (inactive); in experiment [4], 0.972 (inactive); in experiment [5], 0.829 (inactive); in experiment [11], -1.28 (inactive); in [13], 15.8 (active). For the same molecule, the z-score in experiment [14] was 3.36 (inactive); in experiment [15], -0.0758 (inactive); in experiment [16], 1.11 (inactive); in [17], -0.216; in [18], -0.75 (inactive); in experiment [19] it was 0.205 (inactive). The z-score in [20] was 0.644.
Turning to `C=CCC(OC(C)=O)[C@@H]1[C@@H](N(Cc2ccc(-c3cccc(C(F)(F)F)c3)o2)C(=O)c2ccc(C)cc2)c2cc(OCCCO)ccc2N1C(=O)Cc1ccc2ccccc2c1` (stereo not given in full), the composite z-score is -0.125 in experiment [1]; -0.269 in experiment [6]; -0.024 in experiment [7]; -0.563 with Torsin-1A (Homo sapiens) [8]; -0.702 in the experiment with Torsin-1A (Homo sapiens) [9]; 0.223 in experiment [10]. Besides, in experiment [12], the composite z-score was -0.0035. In addition, the z-score was -0.0329 (inactive) in [2]; -0.568 (inactive) in experiment [3]; -1.1 (inactive) in experiment [4]; -0.0977 (inactive) in experiment [5]; 1.93 (inactive) in [11]; 1.05 (inactive) in experiment [13]. Further, the z-score is 0.172 (inactive) in experiment [14]; -0.305 (inactive) in [15]; 0.825 (inactive) in [16]; 0.533 in experiment [17]; -0.439 (inactive) in [18]; 1.04 (inactive) in experiment [19]. For the same molecule, the z-score in [20] came to 1.51.
In the case of `C=C(COC)/C(=C/C[C@@H](OC(=O)c1ccncc1)c1ccc(CO)o1)c1cc(C(=O)OC)ccc1OC`, the composite z-score in [1] was 1.08; in experiment [6] it was 0.207; in experiment [7] it was -0.0645; with Torsin-1A (Homo sapiens) [8], 1.1; with Torsin-1A (Homo sapiens) [9] it was 0.756; in [10], 2.17. The molecule further showed a composite z-score in experiment [12] of 0.062. The z-score in experiment [2] was -0.158 (inactive); in experiment [3] it was -0.985 (inactive); in experiment [4] it was 0.904 (inactive); in experiment [5], 1.31 (inactive); in experiment [11], 0.855 (inactive); in [13] it was 3.87 (inactive). Moreover, the z-score in experiment [14] was 0.453 (inactive); in experiment [15] it was 1.57 (inactive); in experiment [16] it was 0.308 (inactive); in [17], 0.934; in [18], -0.631 (inactive); in experiment [19], -0.124 (inactive). The z-score in experiment [20] is -0.495.
Turning to `CN(C)CCCC[C@@H]1NC(=O)[C@H]2C[C@@H](C(=O)NCCCCCCN)[C@@H](c3ccc(O)cc3)N2C1=O`, the composite z-score in experiment [1] is 0.538; in [6] it was 1.28; in experiment [7], 0.308; with Torsin-1A (Homo sapiens) [8], 1.13; with Torsin-1A (Homo sapiens) [9], 0.755; in [10], 2.03. In addition, the composite z-score in [12] was 1.5. In addition, the z-score in [2] is 0.181 (inactive); in experiment [3], 0.523 (inactive); in [4] it was -0.256 (inactive); in [5], -0.139 (inactive); in experiment [11], 0.51 (inactive); in experiment [13], 0.453 (inactive). The z-score is 0.374 (inactive) in experiment [14]; 1.31 (inactive) in [15]; 0.0314 (inactive) in experiment [16]; -0.24 in experiment [17]; 0.277 (inactive) in [18]; 0.236 (inactive) in experiment [19]. In addition, the z-score in experiment [20] was 0.731.
